BAZ2B inh: blocks human BAZ2B; Q9UIF8; AlphaScreen BAZ2B-H3K14Ac peptide displacement; Potency, µM (top dose mostly 114 µM), actives largely listed as inhibitors; 4.4% of 360,000 active; AID 504333; note: nearly all actives have a fitted effect of over 60% in size
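BAZ2B 50 nM plus b-H3(5-23)K14Ac 50 nM, PBS pH 7.4/0.01% Tween-20, 30 min RT; compound added (max 110 uM), 30 min RT; streptavidin donor/Ni-chelate acceptor beads 10 ug/mL final, 20 min dark; AlphaScreen read.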
L3MBTL1 inh: blocks human L3MBTL1 | 0.66% of 230,000 active | Q9Y468 | AID 485360 | Potency, µM (top dose mostly 57.1 µM), most hits filed as inhibitors | AlphaScreen L3MBTL1–H3K9me1 peptide binding; note: nearly all actives have a fitted effect of over 60% in size
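AlphaScreen proximity signal between nickel-chelate acceptor and streptavidin donor beads (final 10 ug/mL) reports binding of 50 nM L3MBTL1 to 75 nM biotin-H3 K9me1 peptide; complex incubated with compounds 30 min at room temperature; cefsulodin titration as control.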
HP1b chromo inh: HP1-beta chromodomain-methylated histone interaction inhibition; P83916; AlphaScreen HP1-beta / biotin-H3K9me3 peptide binding; Potency, µM (series often up to 114 µM), hits mostly inhibitors; 0.56% of 390,000 active; AID 540317; note: nearly all actives have a fitted effect of over 70% in size
Target sequence (P83916 whole entry, looked up): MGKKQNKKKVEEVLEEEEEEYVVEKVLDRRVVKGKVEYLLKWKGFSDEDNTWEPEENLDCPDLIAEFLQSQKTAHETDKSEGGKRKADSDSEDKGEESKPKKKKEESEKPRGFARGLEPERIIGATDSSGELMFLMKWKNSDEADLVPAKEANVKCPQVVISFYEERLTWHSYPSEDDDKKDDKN
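AlphaScreen: HP1-beta (50 nM) preformed 30 min with biotin-H3(1-18)K9me3 peptide (50 nM) in PBS pH 7.4, 0.01% Tween-20. Compound added for 30 min at RT, then streptavidin donor/nickel chelate acceptor beads (10 ug/mL) for 30 min.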
G9a inh: G9a (human) methyltransferase inhibition | Q96KQ7 | 8.8% of 350,000 active | G9a H3K9 monomethylation, AlphaScreen, 2 h | Potency, µM (doses to about 102 µM), actives largely listed as inhibitors; note: nearly all actives have a fitted effect of over 75% in size
Target sequence (Q96KQ7 913-1193 limits assumed): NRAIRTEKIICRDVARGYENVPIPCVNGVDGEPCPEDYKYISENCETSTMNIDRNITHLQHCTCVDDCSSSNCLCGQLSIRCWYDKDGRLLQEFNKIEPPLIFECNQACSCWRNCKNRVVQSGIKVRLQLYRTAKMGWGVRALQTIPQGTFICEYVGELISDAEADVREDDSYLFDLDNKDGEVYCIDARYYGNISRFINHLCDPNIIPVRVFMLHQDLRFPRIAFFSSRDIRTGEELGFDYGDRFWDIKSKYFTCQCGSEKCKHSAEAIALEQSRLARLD
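G9a (20 nM) was preincubated 15 min with compound, then reacted 2 h at room temperature with 500 nM biotin-H3K9 peptide and 20 µM SAM. Monomethyl-H3K9 detected by AlphaScreen using anti-H3K9me1 antibody.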
JMJD2A Tudor inh: blocks the human JMJD2A Tudor domain; O75164; AlphaScreen JMJD2A-Tudor / H3K4me3 peptide binding; Potency, µM (highest dose often 114 µM), hits mostly inhibitors; 4.4% of 390,000 active; note: nearly all actives have a fitted effect of over 50% in size
Sfp inh: blocks B. subtilis Sfp PPTase activity; Q9F4F7; AID 1490; 3.5% of 310,000 active; Potency, µM, actives largely listed as inhibitors; Biochemical Sfp PPTase activity, qHTS;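 note: the enzyme is Sfp with the accession as filed and its product quenches rhodamine fluorescence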
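After 15 min at room temperature with compound, 15 nM Sfp received 5 uM rhodamine-CoA plus 12.5 uM BHQ-2-ybbR (50 mM Hepes pH 7.6, 10 mM MgCl2). Rate came from the fluorescence difference over 30 min, ex 525/em 598 nm.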
Large screens that a line does not name were inactive. Sampled rows, rich in hits. Any-hit rate of the full collection: about 12%. Calls come from the whole dose curve; as a rule, active = well fitted curve in the direction sought with a large enough effect; inconclusive = small, poorly fitted or top-dose-only effect, or another doubt; inactive = no such curve, though single readings can be large; an effect the other way counts as inactive or inconclusive.

COc1cnc(-c2ccccn2)nc1Sc1ccc(F)cc1	BAZ2B inh 28µM, L3MBTL1 inh inconclusive, JMJD2A Tudor inh inconclusive
CCN(CC)S(=O)(=O)c1ccc(N2CCOCC2)c(NS(=O)(=O)c2ccc(C(C)C)cc2)c1	HP1b chromo inh inconclusive, JMJD2A Tudor inh 25.1µM
CCn1c(C)csc1=NC(=O)c1ccccc1	none
COc1cccc(-n2c(-c3ccc4[nH]c(C)c(C)c4c3)n[nH]c2=S)c1	BAZ2B inh inconclusive, JMJD2A Tudor inh inconclusive, Sfp inh inconclusive (no result: G9a inh)
COc1ccc(COC(=O)c2[nH]c3c(c2C)C(=O)CC(c2ccc(OC)c(OC)c2)C3)cc1 (stereo not drawn)	none (no result: L3MBTL1 inh, Sfp inh)
CN(Cc1ccc([N+](=O)[O-])cc1)c1ccccc1	JMJD2A Tudor inh inconclusive (no result: BAZ2B inh, L3MBTL1 inh, G9a inh, Sfp inh)
COc1cccc(NC(=O)CN2C(=O)C3(SCC(=O)N3c3cc(C)cc(C)c3)c3ccccc32)c1 (stereo not drawn)	none (no result: L3MBTL1 inh, Sfp inh)
S=C(Nc1cccnc1)Nc1cccc2cnccc12	G9a inh 35µM, Sfp inh 11µM (no result: BAZ2B inh)
Nc1n[nH]c(N)c1N=Nc1ccc(Cl)cc1	BAZ2B inh 45µM, JMJD2A Tudor inh 35µM
C=CCOc1c(Br)cc(CNn2cn[nH]c2=S)cc1OC	JMJD2A Tudor inh 79.4µM
CCOC(=O)c1c(=O)n(O)c2ccc(C)cc2[n+]1[O-]	BAZ2B inh inconclusive, G9a inh 50µM, JMJD2A Tudor inh 89µM
CCOC(=S)N/C(=N\S(C)(=O)=O)c1ccccc1	G9a inh 15.8µM, Sfp inh 20µM
N#CC1=C(N)OC2=C(C(=O)CCC2)C1c1ccccc1 (stereo not drawn)	none (no result: BAZ2B inh)
O=C(COCc1cc(-c2ccco2)on1)Nc1cccc(Cl)c1Cl	G9a inh inconclusive (no result: L3MBTL1 inh, Sfp inh)
c1ccc(C2=Nn3c(nnc3-c3ccco3)SC2)cc1	G9a inh 32µM, Sfp inh 50µM
O=C(C[n+]1ccc(C(=O)N/N=C/c2ccc(Cl)cc2Cl)cc1)c1ccccc1	G9a inh 50.1µM, JMJD2A Tudor inh inconclusive (no result: L3MBTL1 inh)
CCOC(=S)N/C(=N\S(=O)(=O)c1ccccc1)c1ccccc1	HP1b chromo inh inconclusive, G9a inh 10µM, Sfp inh 17.8µM
O=C1Cc2ccccc2C(=O)N1CCc1ccccc1	G9a inh 31.6µM
C=CCn1c(C)csc1=Nc1ccccc1C	BAZ2B inh 50.1µM, HP1b chromo inh 50.1µM, G9a inh 50.1µM, JMJD2A Tudor inh 56.2µM (no result: L3MBTL1 inh)
Cc1cccc(OCC(=O)Nc2ccc(OCc3cc(=O)n4cc(C)ccc4n3)cc2)c1	none (no result: L3MBTL1 inh, Sfp inh)
CNc1nc(-c2c(C)noc2C)nc2ccccc12	none (no result: BAZ2B inh, L3MBTL1 inh, HP1b chromo inh, JMJD2A Tudor inh)
COc1ccc(N2CCN(C(CNS(=O)(=O)c3cccs3)c3cccnc3)CC2)cc1 (stereo not drawn)	BAZ2B inh inconclusive, G9a inh 89µM, JMJD2A Tudor inh inconclusive (no result: L3MBTL1 inh)
O=c1c2ccccc2n2c(-c3ccc(Cl)cc3)nnc2n1CCc1ccccc1	none (no result: L3MBTL1 inh, Sfp inh)
CC(=O)c1ccc(S(=O)(=O)Nc2ccc(-c3ccc4nnc(C)n4n3)cc2)cc1	BAZ2B inh 71µM (no result: L3MBTL1 inh)
Cc1ccc(OCC(=O)Nc2ccc(OCc3cc(=O)n4cccc(C)c4n3)cc2)cc1C	none (no result: L3MBTL1 inh, Sfp inh)
COc1ccc(/C=C\c2onc(C)c2S(=O)(=O)N2CCC(C(=O)Nc3ccc(C)cc3C)CC2)cc1	none (no result: BAZ2B inh, L3MBTL1 inh, Sfp inh)
O=C(CSc1nc(NS(=O)(=O)c2ccccc2)cc(=O)[nH]1)Nc1cccc(C(F)(F)F)c1	BAZ2B inh inconclusive, G9a inh inconclusive (no result: L3MBTL1 inh)
O=C(N/N=C/c1ccc(Cl)cc1Cl)c1ccc2nc[nH]c2c1	G9a inh 70.8µM (no result: L3MBTL1 inh)
COc1ccc(-c2nsc(SCC(=O)Nc3ccc4c(c3)OCO4)n2)cc1	G9a inh inconclusive
CCN(C(=O)CN1CCCCCC1)c1c(N)n(Cc2ccccc2)c(=O)[nH]c1=O	none (no result: BAZ2B inh, G9a inh, Sfp inh)
Cc1ccsc1CN(C)CC(=O)Nc1ccc([N+](=O)[O-])cc1Cl	HP1b chromo inh inconclusive, G9a inh 39.8µM (no result: L3MBTL1 inh)
COc1ccc(OCC(=O)NNC(=O)Cn2c(=O)cnc3ccccc32)cc1	BAZ2B inh inconclusive, G9a inh 70.8µM (no result: Sfp inh)

Screening data as filed in PubChem.
